Cycloheximide cs = Cycloheximide Counterscreen for Small Molecule Inhibitors of Shiga Toxin. cell reporter, cycloheximide protein synthesis inhibition counterscreen. max response, %. 300,000 tested, 12% active. AID 2314, 2010; in the data active = max response mostly above about 13%, no sharp cut-off; inactive = mostly below about 14%; also: read at 38.3 µM for the half of the compounds with a filed dose; 0% is about no effect
Pf growth 48h = Primary qHTS for delayed death inhibitors of the malarial parasite plastid, 48 hour incubation; P. falciparum luciferase growth in erythrocytes, 48 h; Potency, µM (highest dose often 28.7 µM), for the others: at the highest dose activity change, negative = inhibition, usual class: inhibitors; 310,000 tested, 5.9% active; AID 504832, 2011; active = well fitted inhibition curve with a large enough effect; inconclusive = small, poorly fitted or top-dose-only effect, or another doubt; inactive = no such curve, though single readings can be large or run the other way; also: potency is read from the fitted curve at half-maximal effect; % is scaled to controls: 0 for no effect and ±100 for the full control effect
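Luciferase-expressing parasites in RBCs, 2% Hct / 0.1% parasitemia final; RPMI 1640 + 0.5% Albumax; 37 C, 5% CO2, one generation; luminescence read-out, lower signal = inhibition.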
Pf growth 96h = Primary qHTS for delayed death inhibitors of the malarial parasite plastid, 96 hour incubation | Potency, µM (titrated, usually from 28.7 µM), for the others: at the top dose activity change, negative = inhibition, usual class: inhibitors | P. falciparum luciferase reporter growth, 96 h | 320,000 tested, 6.9% active | AID 504834, 2011; active = well fitted inhibition curve with a large enough effect; inconclusive = small, poorly fitted or top-dose-only effect, or another doubt; inactive = no such curve, though single readings can be large or run the other way; also: potency is read from the fitted curve at half-maximal effect; % is scaled to controls: 0 for no effect and ±100 for the full control effect
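96 h incubation, 37 C, 5% CO2, of luciferase-reporter P. falciparum-infected RBCs (2% hematocrit, 0.05% parasitemia final) with test compounds; endpoint luminescence.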
NS1 function inh = qHTS Assay for Inhibitors of Influenza NS1 Protein Function; Potency, µM (highest dose often 46.1 µM), for the others: at the top dose activity, positive = more growth; 270,000 tested, 0.4% active; AID 2326, 2010; also: potency is read from the fitted curve at half-maximal effect; actives are rising curves; nearly all actives have a fitted effect of over 50% in size
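Read-out: OD600 growth recovery of NS1-expressing budding yeast. Cells grown overnight at 30C in -URA glucose medium, washed, resuspended and diluted 1:100 in 2% galactose assay medium, pH 6.0. Same strain lacking NS1 served as positive control.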
SARS PLP yeast = qHTS of Yeast-based Assay for SARS-CoV PLP | S. cerevisiae expressing SARS-CoV PLpro, growth rescue | Potency, µM (titrated, usually from 32.9 µM), for the others: at the top dose activity, positive = growth rescue, actives largely listed as activators | 330,000 tested, 0.19% active; also: potency is read from the fitted curve at half-maximal effect; 0% is about no effect; nearly all actives have a fitted effect of over 55% in size
Shiga toxin inh = A qHTS for Small Molecule Inhibitors of Shiga Toxin. Vero cells, Shiga toxin protein synthesis inhibition reporter. inhibition, % at 38.7 µM. 290,000 tested, 9.2% active. AID 2315, 2010; in the data active = inhibition mostly above about 28%, no sharp cut-off; inactive = mostly below about 43%; also: 0% is about no effect
Starred values were filed as active, the others as inactive; i = inactive; ? = inconclusive; / = not tested or not shown; [ ] = dose if it differs, or a comment. Compounds with a hit are over-represented: about 21% of the library has one in this group of screens. Unless noted, calls follow the shape of the full dose curve.

SMILES | Cycloheximide cs | Pf growth 48h | Pf growth 96h | NS1 function inh | SARS PLP yeast | Shiga toxin inh
Cc1onc(-c2ccccc2Cl)c1C(=O)NC(=S)Nc1ccccc1F | 9 | 4.1µM* | 46% | 5% | -3% | 12
CC(=O)Nc1c2c(nn1-c1ccc(Cl)cc1)CSC2 | -7 | 30% | 32% | 3% | -9% | -9
O=C(OCCN1C(=O)c2ccccc2C1=O)c1ccccc1 | 24* | 38% | 8% | / | 0% | 18
O=C(Cn1nnc2ccccc21)c1ccccc1 | 20* | 40% | 7% | 5% | 4% | -4
O=C(COc1cc(F)ccc1[N+](=O)[O-])Nc1cc(S(=O)(=O)N2CCCC2)ccc1Cl | / | 2% | ? | / | 1% | /
CCOc1ccccc1-c1nc2c(C(C)(C)C)nn(C)c2c(=O)[nH]1 | -3 | 19% | 14% | 2% | 0% | -14
COc1ccc(C)cc1NC(=O)CSc1nnc(-c2ccco2)n1Cc1ccco1 | 13 | -19% | 10µM* | -35% | 0% | 17
C=CCn1c(-c2cccs2)nc2ccccc21 | 16* | 9% | 4% | -32% | -9% | 23*
O=C(O)c1ccc(CSc2ncn[nH]2)cc1 | -2 | ? | ? | -7% | 4% | 2
Cc1ccc(OCC(=O)N(Cc2nnc(-c3ccccc3Cl)o2)C2CC2)cc1C | / | ? | -16% | / | -1% | /
CN(C)S(=O)(=O)Oc1cccc(C(=O)Nc2ccc([N+](=O)[O-])cc2)c1 | 50* | 45% | 41% | / | 2% | 79*
O=C(c1ccc(-c2ccc(Cl)cc2Cl)o1)N1CCOCC1 | 42* | 470% | -36%[1.15 µM] | -5% | -2% | 80*
COc1cc(/C=C/C(O)=C/C(=O)/C=C/c2ccc(O)cc2)ccc1O | / | 12µM* | ? | / | 1% | /
O=C(Nc1nsc(-c2ccccc2)n1)c1cccs1 | 25* | -45% | -21% | -32% | -31% | 37*
Cc1cc(C)n(-c2ccc(C(=O)N3CCN(S(=O)(=O)c4ccc(Cl)cc4)CC3)cc2)n1 | / | 10µM* | 2.6µM* | / | -1% | /
CCOC(=O)c1c(C(=O)OCC)c(C)n(CCc2ccc(OC)c(OC)c2)c1C | -3 | ? | 9.3µM* | -4% | 25% | -4
Cc1ccc(C(=O)N(C)CCOc2ccccc2)cc1S(=O)(=O)N1CCOCC1 | / | 10% | -2% | / | -2% | /
CCOC(=O)C(O)C1CCc2c([nH]c3ccc(C)cc23)C1=O (stereo not given) | 25* | ? | 42% | 0% | 3% | 50
Cc1cccc(OCC(=O)OC(C)CN2CCCCC2)c1 (stereo not given) | 1 | 3% | ? | 18% | -6% | 1
CC(C(=O)NC1CCCC1)N1CCN(Cc2ccccc2)CC1 (stereo not given) | 1 | 34% | 75% | / | -1% | -23
O=C(OC(C(=O)Nc1ccc(Cl)cc1C(F)(F)F)c1ccccc1)C1=COCCO1 (stereo not given) | -4 | -3% | ? | -4% | -10% | -5
Oc1ccc(C2Nc3cccc4cccc(c34)N2)c(O)c1 | -1 | 6.6µM* | 1.5µM* | 4% | -10% | 21
Cc1oc2ccc(OCc3ccc(Cl)cc3)cc2c1C(=O)O | 27* | 23% | 14% | -34% | -2% | 87*
COc1cc2c(cc1OC)CN(CC(=O)Nc1ccc(C)c(S(=O)(=O)N3CCOCC3)c1)CC2 | -9 | ? | 12µM* | -13% | 10% | -6
CCc1ccc(S(=O)(=O)N2c3ccc(C)cc3C3CN(C)CCC32)cc1 (stereo not given) | / | 10µM* | ? | / | 1% | /
CN(C)c1ccc(/C=N/NC(=O)c2ccnn2C)cc1 | 24* | 226% | 31% | -7% | -2% | 58*
Cc1nn(C)c(C)c1S(=O)(=O)N1CCC(C(=O)NC2CCCCCC2)CC1 | 0 | 12% | 5.2µM* | 3% | 2% | -9
